The list is not random: actives were taken first. Their share in the collection is about 28%.
CYP2C9 inh: inhibitors of human CYP2C9 | inhibition, % at 5 µM | AID 777 | actives 20% (n = 96,000) | CYP2C9 Supersomes, luciferin-H conversion, luminescence | P11712;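 active means blocking of liver enzyme CYP2C9 beyond about 50% at 5 µM, limit read from the data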
CD11b adhes inh: inhibitors of human CD11b/CD18 binding to fibrinogen | P05107+P11215 | K562 CD11b/CD18 adhesion to fibrinogen, ATPlite luminescence; Mn2+ added to activate the integrin | inhibition, % at 10 µM | actives 0.54% (n = 93,000) | AID 1497;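 active means primary inhibition of 50% or more at 10 µM, then 40% or more on retest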
CYP2C19 activ: activators of human cytochrome P450 2C19 | P33261 | 96,000 tested, under 10 active | activation factor at 5 µM | recombinant CYP2C19, luciferin-H EGE luminescence; active compounds read high; 0 = fully inhibited enzyme, 1 = untreated enzyme;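 active means activation factor of at least 2 at 5 µM in the primary screen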;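 further: 0 = wells with 2.5 mM tranylcypromine and 1 = vehicle-only wells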
Target sequence (P33261 whole entry, looked up): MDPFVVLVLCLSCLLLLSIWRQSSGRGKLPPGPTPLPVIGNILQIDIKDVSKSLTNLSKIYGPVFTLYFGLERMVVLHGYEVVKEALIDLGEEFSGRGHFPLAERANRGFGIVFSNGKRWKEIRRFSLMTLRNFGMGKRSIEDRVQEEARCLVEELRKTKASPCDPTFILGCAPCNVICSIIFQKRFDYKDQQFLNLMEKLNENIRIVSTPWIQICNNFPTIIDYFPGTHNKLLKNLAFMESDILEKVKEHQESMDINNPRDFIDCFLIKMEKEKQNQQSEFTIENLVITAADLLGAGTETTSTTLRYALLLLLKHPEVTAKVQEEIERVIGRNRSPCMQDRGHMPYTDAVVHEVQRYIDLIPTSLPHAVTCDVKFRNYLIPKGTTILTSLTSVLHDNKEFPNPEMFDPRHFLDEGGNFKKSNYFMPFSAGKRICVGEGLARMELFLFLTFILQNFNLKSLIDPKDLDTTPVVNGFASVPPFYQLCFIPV
CYP2C19 inhib: blocks human cytochrome P450 2C19; actives 21% (n = 96,000); CYP2C19 Supersomes, luciferin-H EGE luminescence, 30 min; AID 778; P33261; inhibition, % at 5 µM;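 active means CYP2C19 inhibition above a set limit at 5 µM in the primary screen, cut at about 50% in these data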;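 further: plate controls were negative control wells for no effect and 2.5 mM tranylcypromine positive control for full effect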
Mac1 fbg enh: increases human CD11b/CD18 adhesion to fibrinogen; P05107+P11215; K562 CD11b/CD18 adhesion to fibrinogen, ATPlite luminescence; activation, % at 10 µM; actives 0.07% (n = 93,000); AID 1499;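 active means 10 µM primary screen giving 50% or more activity, confirmed by 40% or more on retest at that dose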
CYP2C9 act: increases human cytochrome P450 2C9 activity | actives 1.4% (n = 96,000) | recombinant CYP2C9, luciferin-H conversion, luminescence; active compounds read high; factor 1 = untreated enzyme, 0 = blocked | activation factor at 5 µM | P11712;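 active means activation factor of 2 or more for CYP2C9 at a 5 µM dose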;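 further: 0 = sulfaphenazole-blocked wells and 1 = vehicle-only wells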
* = called active by the depositor; . = not tested or not shown.

SMILES	CYP2C9 inh	CD11b adhes inh	CYP2C19 activ	CYP2C19 inhib	Mac1 fbg enh	CYP2C9 act
O=c1cccc2n1CC1CC2CN(Cc2c(Cl)cccc2Cl)C1 (stereo unspecified)	70*	-3	0	97*	4	0.3
CCCNS(=O)(=O)c1ccc(OCC(=O)N2CCN(Cc3ccccc3)CC2)cc1	52*	-15	0.8	22	-1	0.5
CC(C)(C)N(NC(=O)c1ccccc1)C(=O)c1ccccc1	25	.	0.9	13	.	0.7
CC(=O)OC1C2CCC1C(N1CCCC1)CC2 (stereo unspecified)	-47	-6	1.2	-15	-3	1.5
O=C(Cn1ncc2ccccc21)N1CCC2(CC1)OCCO2	-4	-8	0.5	55*	0	1
CN1C(=O)N(C)C(=O)C(CCc2ccncc2)(Cc2ccc3c(c2)OCO3)C1=O	74*	6	0	99*	-4	0.3
O=C(COc1ccc(S(=O)(=O)N2CCCCC2)cc1)N1CCN(Cc2ccccc2)CC1	11	8	1	2	-1	0.9
O=C(COc1ccccc1)N1CCN(C2CCCC2)CC1	1	0	0.4	64*	0	1
CCCCCn1c(=O)c(C(=O)NCc2ccncc2)c(O)c2ccccc21	74*	62	0.3	71*	5	0.3
CCn1c(=O)n(CC(=O)N2CCC3(CC2)OCCO3)c(=O)c2ccccc21	3	-5	0.5	48	0	1
O=C(COc1ccccc1)N1CCN(C/C=C/c2ccccc2)CC1	70*	-1	0.4	63*	-6	0.3
CCCCn1c(O)c(C(C)=NCCCn2ccnc2)c(=O)[nH]c1=O	90*	-8	0.7	33	-2	0.1
CCC1(CC)C(=O)NC(=Nc2cccc(C(F)(F)F)c2)NC1=O	-10	6	1.1	-15	-1	1.1
CCCCn1c(O)c(C(CC)=NCCc2ccccc2)c(=O)[nH]c1=O	78*	4	0.5	46	2	0.2
O=[N+]([O-])c1ccccc1CNCCc1ccc(F)cc1	-3	0	0.1	86*	2	1
CC1(C)C2CC=C(CN3CCOCC3)C1C2 (stereo unspecified)	-16	-14	1	-2	2	1.2
CCOP1(=S)Oc2cc3c(cc2C(C(=O)OC)(C(F)(F)F)O1)OCO3 (stereo unspecified)	89*	-22	0	98*	3	0.1
CC(C)C12CN3CCN(CC(C3)/C1=N\O)C2	40	-1	0.8	18	0	0.6
OC1(c2cccnc2)CC2CCC(C1)N2Cc1nnnn1Cc1ccccc1 (stereo unspecified)	14	-14	0.7	29	2	0.9
CC1(C)CN2C(c3ccc(Cl)cc3)N2C1 (stereo unspecified)	-13	1	1.1	-8	-2	1.1
COc1ccccc1-n1c(O)c(C=Nc2c(C)n(C)n(-c3ccccc3)c2=O)c(=O)[nH]c1=O	-13	3	1	-1	-3	1.1
C=CCn1c(O)c(C(C)=NCCCO)c(=O)[nH]c1=O	-7	.	1	-1	.	1.1
CC(C)NS(=O)(=O)c1ccc(OCC(=O)N2CCN(Cc3ccccc3)CC2)c(Cl)c1	71*	1	0.5	54*	2	0.3
CCOc1cc(-c2nc3c(C)cccn3c2NCC2CCCO2)ccc1O (stereo unspecified)	12	-2	0.7	28	-3	0.9
C=CCn1c(O)c(C(=O)CCCCCC)c(=O)[nH]c1=O	57*	-12	0.9	5	0	0.4
SMILES	CYP2C9 inh	CD11b adhes inh	CYP2C19 activ	CYP2C19 inhib	Mac1 fbg enh	CYP2C9 act
CN1CCc2c(c(N3CCCCC3)nc3n[nH]c(N)c23)C1	-26	.	1.2	-20	.	1.3
CC12CCC3C(CC=C4CC(O)CCC43C)C1C/C(=C\c1cccc(F)c1)C2=O (stereo unspecified)	.	8	.	.	-2	.
CN1C(=O)N(C)C(=O)C(CCc2ccccn2)(CCc2ccccn2)C1=O	-20	3	1	4	3	1.2
O=C(Cn1ncc2c3ccccc3n(Cc3ccccc3F)c2c1=O)N1CCC2(CC1)OCCO2	69*	0	0.6	43	-4	0.3
FC(F)(F)c1ccc2c(c1)N(CCCN1CCN(CCCl)CC1)c1ccccc1S2	-6	32	0.5	50*	2	1.1
C=CCn1c(O)c(C(CC)=NCCc2ccccc2)c(=O)[nH]c1=O	26	-3	0.6	36	0	0.7
CN1CCN(C(=O)COc2ccc(-c3nc4ccccc4s3)cc2)CC1	-10	93*	1	3	-6	1.1
Cn1nc(-c2ccc(OCC(=O)N3CCN(Cc4ccccc4)CC3)cc2)c2ccccc2c1=O	79*	71*	0.2	80*	-6	0.2
CCCCn1c(O)c(C(C)=NCc2ccc(F)cc2)c(=O)[nH]c1=O	50	-7	0.8	23	2	0.5
O=C(COc1ccc(Cl)cc1)N1CCN(C/C=C/c2ccccc2)CC1	24	11	1	4	0	0.8
O=c1[nH]c(=O)n(CCc2ccccc2)c(O)c1C=NCCCn1ccnc1	73*	-12	0.5	50*	-1	0.3
CC12CN3CC(c4ccccc4)(CN(C1)C31CCCCC1)C2=O	-24	-6	0.9	14	0	1.2
O=C(Cn1ncc2c3ccccc3n(Cc3ccccc3)c2c1=O)N1CCC2(CC1)OCCO2	53*	30	0.8	22	2	0.5
CCCCn1c(O)c(C(CC)=NCCN2CCOCC2)c(=O)[nH]c1=O	64*	28	0.6	37	0	0.4
Cc1c2cnn(CC(=O)N3CCC4(CC3)OCCO4)c(=O)c2c(C)n1Cc1ccc(F)cc1	21	2	0.5	53*	-5	0.8
CC(=O)N1CC(=O)Nc2ccc(Cl)cc2C1c1ccc(F)cc1 (stereo unspecified)	1	-3	0.9	9	-5	1
CCCCCCN=C(C)c1c(O)n(CCCC)c(=O)[nH]c1=O	66*	-11	0.5	55*	-4	0.3
CCCCn1c(O)c(C(CC)=NCc2ccc(F)cc2)c(=O)[nH]c1=O	71*	.	0.6	41	.	0.3
O=C1NC(=O)C(CCc2ccncc2)(Cc2ccc3c(c2)OCO3)C(=O)N1CCc1ccccc1 (stereo unspecified)	90*	8	0	99*	-4	0.1
Cc1ccc(CN2CC3CC(C2)c2cccc(=O)n2C3)cc1 (stereo unspecified)	33	-17	0.6	44	-2	0.7
Cn1c(O)c(C(c2ccccn2)c2c(O)n(C)c(=S)[nH]c2=O)c(=O)[nH]c1=S	.	.	1	3	.	.
CCOc1ccc2[nH]c(=O)c(CN(CCO)C3(c4nnnn4C4CCCCC4)CCCCC3)cc2c1	15	1	0.9	6	3	0.9

Screens from PubChem BioAssay.
